Assay results taken from PubChem BioAssay.
Values joined by “and” are separate entries in the source; they are usually repeats but may differ in a detail not shown here. Identical values can stand only once. Inconclusive results are not listed. Active and inactive are the calls of the source.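 How the source made its calls, unless noted: active means compounds whose cell count with miR-34 switched on is under 0.7 times the count with it off; inactive means the rest.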

Assays:
[1] = compounds altering viability of human ES cells (AID 493140; call rule not given here;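 further: cells exposed to compounds for four days before counting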); conditions: human embryonic stem cell survival screen; stronger effect = higher value
[2] = viability loss with induced miR-34 in A549 – imaging, A549 dox-inducible miR-34, nuclei and caspase counts, primary screen (AID 1347080); conditions: A549 miR-34 inducible, Hoechst nuclei count, 48 h
[3] = galactose survival enhancers in mitochondrial complex I cybrids – cell-based, galactose medium, ATP luminescence, primary screen (AID 1645843;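 active means z-score of at least 1.8 in each of two replicates, scored against plate mean and spread of sample wells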;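 further: positive z means more ATP and so rescue of galactose-driven cybrid death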); conditions: complex I mutant cybrid cells, 72 h, stronger effect = higher value
[4] = P. berghei load reduction in hepatocytes – cell-based, HepG2, luciferase luminescence, HepG2 viability, primary screen (AID 624349; in the data active means parasite load remaining mostly below about 12%, no sharp cut-off; inactive means mostly above about 10%;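 further: 100% = mean of DMSO negative control wells on the same plate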); conditions: P. berghei liver stage in HepG2, luciferase luminescence, concentration not given here; parasite load remaining: stronger effect = lower value; viability: measured here: HepG2 viability without parasites
[5] = molecular target: ATP-dependent translocase ABCB1 (Homo sapiens) (UniProt P08183); experiment: P-glycoprotein substrate transport blockade – cell-based (AID 377; in the data active means fluorescence slope change above about 50%); conditions: MDR1-expressing cells, fluorescent substrate accumulation slope; stronger effect = higher value; concentration not given here
[6] = compounds altering circadian rhythm period length – cell-based, LOPAC library, luminescence reporter (AID 2774; call rule not given here;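 further: values are relative to mean of DMSO wells on each plate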); conditions: circadian reporter cells, at 7 µM, actives lie on both sides
[7] = system: Hepatitis C virus NS3 helicase; experiment: blockers of NS3h binding to ssDNA – biochemical, fluorescence polarization, LOPAC1280 library, primary screen (AID 687035; in the data active means inhibition above about 37%); conditions: Purified HCV NS3 helicase, Cy5-dT15 ssDNA binding fluorescence polarization; stronger effect = higher value; concentration not given here
[8] = compounds altering Cy5-DNA-NS3h complex signal – biochemical, LOPAC1280, artefact control for HCV NS3 helicase inhibitor project (AID 687037; call rule not given here); conditions: Cy5-DNA-NS3h complex fluorescence interference counterscreen
[9] = signal quenchers or enhancers, Cy5 substrate/SSB – biochemical, NIH Clinical Collection, E. coli SSB, artefact control for HCV NS3 helicase inhibitor project (AID 743268; call rule not given here); conditions: Cy5-oligo bound E. coli SSB, fluorescence interference
[10] = system: Hepatitis C virus NS3 helicase; experiment: blockers of NS3h binding to DNA – biochemical, fluorescence polarization, NIH Clinical Collection, primary screen (AID 743270; call rule not given here); conditions: NS3 helicase binding to Cy5-dT15 DNA, stronger effect = higher value, concentration not given here
[11] = molecular target: Single-stranded DNA-binding protein (Escherichia coli (strain K12)) (UniProt P0AGE0); experiment: SSB-ssDNA binding inhibitors – biochemical, fluorescence polarization, NIH Clinical Collection, counter-screen for HCV NS3 helicase inhibitor project (AID 743271; in the data active means inhibition above about 28%); conditions: E. coli SSB-DNA binding, stronger effect = higher value, concentration not given here
[12] = compounds distorting NS3 helicase fluorescence signal – biochemical, NIH Clinical Collection, artefact control for HCV NS3 helicase inhibitor project (AID 743272; call rule not given here;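 further: HCV NS3 helicase with a Cy5 labelled single stranded DNA probe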); conditions: fluorescence interference counterscreen, HCV NS3 helicase assay; stronger effect = lower value
[13] = measured here: relative caspase fold change +Dox/-Dox
[14] = measured here: total cells with miR-34 induction, stronger effect = lower value
[15] = measured here: total cells without miR-34 induction
[16] = stronger effect = lower value, cell number ratio, induced over uninduced

Chain of ATP-dependent translocase ABCB1 (Homo sapiens) (P08183 whole entry, looked up): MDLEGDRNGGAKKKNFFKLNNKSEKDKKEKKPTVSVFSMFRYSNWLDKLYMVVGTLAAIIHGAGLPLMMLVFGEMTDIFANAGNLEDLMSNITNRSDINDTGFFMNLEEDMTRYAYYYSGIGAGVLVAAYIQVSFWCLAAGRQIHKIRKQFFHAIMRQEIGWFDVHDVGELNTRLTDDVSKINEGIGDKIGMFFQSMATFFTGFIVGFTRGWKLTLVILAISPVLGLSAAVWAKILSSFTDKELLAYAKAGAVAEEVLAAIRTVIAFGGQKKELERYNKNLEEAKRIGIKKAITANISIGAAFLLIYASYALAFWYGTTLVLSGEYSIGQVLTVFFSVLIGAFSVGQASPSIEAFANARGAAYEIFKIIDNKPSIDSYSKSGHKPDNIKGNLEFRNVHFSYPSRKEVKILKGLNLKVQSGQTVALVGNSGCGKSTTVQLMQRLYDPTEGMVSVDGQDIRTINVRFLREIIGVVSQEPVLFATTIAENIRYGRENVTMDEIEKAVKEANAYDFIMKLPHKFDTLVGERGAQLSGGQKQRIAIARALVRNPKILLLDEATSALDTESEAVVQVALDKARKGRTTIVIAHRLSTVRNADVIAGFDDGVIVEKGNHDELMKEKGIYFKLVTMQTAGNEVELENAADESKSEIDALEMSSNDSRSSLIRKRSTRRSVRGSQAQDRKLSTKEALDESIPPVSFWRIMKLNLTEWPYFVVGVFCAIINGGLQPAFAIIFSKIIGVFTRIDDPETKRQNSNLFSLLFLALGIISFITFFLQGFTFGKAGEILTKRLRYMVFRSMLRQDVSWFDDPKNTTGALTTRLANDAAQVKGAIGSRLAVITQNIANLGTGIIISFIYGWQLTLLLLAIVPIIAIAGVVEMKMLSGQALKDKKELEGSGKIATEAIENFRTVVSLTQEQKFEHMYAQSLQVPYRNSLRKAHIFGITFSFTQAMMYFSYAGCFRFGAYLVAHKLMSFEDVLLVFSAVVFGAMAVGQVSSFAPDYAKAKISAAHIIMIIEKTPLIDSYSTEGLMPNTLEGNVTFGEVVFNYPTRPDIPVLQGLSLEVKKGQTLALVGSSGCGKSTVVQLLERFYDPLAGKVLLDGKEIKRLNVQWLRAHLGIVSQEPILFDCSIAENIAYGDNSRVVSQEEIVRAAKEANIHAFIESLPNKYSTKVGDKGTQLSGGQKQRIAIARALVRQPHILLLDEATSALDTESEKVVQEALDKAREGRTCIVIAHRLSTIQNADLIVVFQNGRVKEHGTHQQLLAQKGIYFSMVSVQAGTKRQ

CCCCCCCCCCCCCCCCOC[C@H](COP(=O)([O-])OCC[N+](C)(C)C)OC(C)=O
survival [1]: 57.8 (inactive)
fold change ([2]; stronger effect = lower value): 0.933 (inactive) and 0.881 (inactive)
fold change [2, 13]: 1.16 and 1.84
cell count [2, 14]: 5630 and 5430
cell count [2, 15]: 6040 and 6160

C[C@]12CCC(=O)C=C1CCC1C2CC[C@@]2(C)C1CC[C@]2(C)O (some centres not stated)
fold change ([2]; stronger effect = lower value): 1.16 (inactive)
fold change [2, 13]: 0.795
cell count [2, 14]: 2670
cell count [2, 15]: 2300
z-score [3]: -1.03 (inactive)

C=C1C/C(=C/C)C(=O)O[C@@H]2CCN3CC=C(COC(=O)[C@]1(C)O)[C@H]23
survival [1]: 10.6 (inactive)
parasite load remaining [4]: 91.1% (inactive) and 73.7% (inactive)
viability [4]: 125% and 77.7%
fold change ([2]; stronger effect = lower value): 0.88 (inactive)
fold change [2, 13]: 1.73
cell count [2, 14]: 9540
cell count [2, 15]: 10800

CN1CC[C@@]23CCCCC2C1Cc1ccc(O)cc13 (some centres not stated)
fold change ([2]; stronger effect = lower value): 0.886 (inactive)
fold change [2, 13]: 1.9
cell count [2, 14]: 9070
cell count [2, 15]: 10200
z-score [3]: 0.545 (inactive)

CCCCCCCCCCCCCCCC(=O)OC[C@H](COP(=O)([O-])OCC[N+](C)(C)C)OC(C)=O
survival [1]: 57 (inactive)
fold change ([2]; stronger effect = lower value): 0.988 (inactive)
fold change [2, 13]: 1.32
cell count [2, 14]: 5610
cell count [2, 15]: 5670

CC(C)C[C@H]1C(=O)N2CCC[C@H]2[C@]2(O)O[C@](NC(=O)[C@@H]3C=C4c5cccc6[nH]cc(c56)C[C@H]4N(C)C3)(C(C)C)C(=O)N12
fluorescence slope change [5]: 95.9% (active)
survival [1]: 9.42 (inactive)
parasite load remaining [4]: 59.7% (inactive)
viability [4]: 94.6%
fold change ([2]; stronger effect = lower value): 0.917 (inactive)
fold change [2, 13]: 1.12
cell count [2, 14]: 7540
cell count [2, 15]: 8220

COc1ccn(C)c(=O)c1C#N
survival [1]: 4.25 (inactive)
parasite load remaining [4]: 84.9% (inactive)
viability [4]: 97.3%
fold change ([2]; stronger effect = lower value): 0.883 (inactive)
fold change [2, 13]: 1.32
cell count [2, 14]: 9150
cell count [2, 15]: 10400

C[C@]12CCC3C(CCC4=CC(=O)CC[C@@]43C)C1CCC2O (some centres not stated)
fold change ([2]; stronger effect = lower value): 0.881 (inactive)
fold change [2, 13]: 1.72
cell count [2, 14]: 8500
cell count [2, 15]: 9660
z-score [3]: 0.515 (inactive)

CNCC(O)c1ccc(O)c(OC)c1 (configuration not stated)
fluorescence slope change [5]: 189% (active)
survival [1]: 30.2 (inactive)
parasite load remaining [4]: 40.2% (inactive) and 98.3% (inactive)
viability [4]: 47.9% and 90.3%
fold change [2, 16]: 0.905 (inactive)
fold change [2, 13]: 1.46
cell count [2, 14]: 8830
cell count [2, 15]: 9760

CN1C(CC(O)c2ccccc2)CCCC1CC(O)c1ccccc1 (configuration not stated)
survival [1]: 5.42 (inactive)
parasite load remaining [4]: 93.7% (inactive) and 75.5% (inactive)
viability [4]: 96.2% and 77.8%
fold change ([2]; stronger effect = lower value): 0.827 (inactive)
fold change [2, 13]: 1.06
cell count [2, 14]: 8680
cell count [2, 15]: 10500

C[C@H]1C2Cc3ccc(O)cc3C1(C)CCN2CC1CC1 (some centres not stated)
period change [6]: -0.055 h (inactive)
fold change ([2]; stronger effect = lower value): 0.949 (inactive)
fold change [2, 13]: 1.14
cell count [2, 14]: 10600
cell count [2, 15]: 11200
z-score [3]: -0.12 (inactive)

CC(C)[C@]12OC1C1O[C@]13[C@]1(OC1CC1C4=C(CC[C@@]13C)C(=O)OC4)C2O (some centres not stated)
fold change [2, 16]: 0.971 (inactive)
fold change [2, 13]: 1.93
cell count [2, 14]: 2260
cell count [2, 15]: 2320
z-score [3]: -1.85 (inactive)

OC[C@H]1O[C@@H](n2cnc3cc(Cl)c(Cl)cc32)C(O)[C@H]1O (some centres not stated)
survival [1]: 56.1 (inactive)
fold change ([2]; stronger effect = lower value): 0.916 (inactive)
fold change [2, 13]: 0.917
cell count [2, 14]: 1540
cell count [2, 15]: 1680

CCCCCCCCCCCCCCCCOC[C@@H](O)COP(=O)([O-])OCC[N+](C)(C)C
survival [1]: 114 (inactive)
fold change ([2]; stronger effect = lower value): 0.982 (inactive) and 0.938 (inactive)
fold change [2, 13]: 1.56 and 0.831
cell count [2, 14]: 5950 and 5610
cell count [2, 15]: 6060 and 5980

CC(C)(O)[C@@H]1[C@H]2OC(=O)[C@@H]1[C@]1(O)C[C@H]3O[C@]34C(=O)O[C@H]2[C@]14C (tested in a mixture with another compound)
period change [6]: -0.105 h (inactive)
parasite load remaining [4]: 96.3% (inactive)
viability [4]: 67.1%
inhibition [7]: -5% (inactive)
fluorescence ratio (interference) [8]: 1 (inactive)
fluorescence ratio [9]: 1 (inactive)
inhibition [10]: 0.4% (inactive)
inhibition [11]: -0.1% (inactive)
fluorescence ratio [12]: 0.9 (inactive)
fold change ([2]; stronger effect = lower value): 1.06 (inactive)
fold change [2, 13]: 1.05
cell count [2, 14]: 11200
cell count [2, 15]: 10500
z-score [3]: 0.54 (inactive)

COc1ccc(C[C@@H]2NC[C@@H](O)[C@@H]2OC(C)=O)cc1
survival [1]: 0.25 (inactive)
parasite load remaining [4]: 4.56% (inactive)
viability [4]: 32.9%
fold change ([2]; stronger effect = lower value): 0.95 (inactive)
fold change [2, 13]: 1.1
cell count [2, 14]: 1100
cell count [2, 15]: 1160

C=C(C)CN1CC[C@]23c4c5ccc(O)c4OC2c2[nH]c4ccccc4c2C[C@@]3(O)C1C5 (some centres not stated)
fold change ([2]; stronger effect = lower value): 0.245 (active)
fold change [2, 13]: 1.96
cell count [2, 14]: 761
cell count [2, 15]: 3110
z-score [3]: -1.44 (inactive)

Oc1ccc2c3c1OC1c4[nH]c5ccccc5c4C[C@@]4(O)C(C2)N(CC2CC2)CC[C@]314 (some centres not stated)
fold change ([2]; stronger effect = lower value): 0.943 (inactive)
fold change [2, 13]: 1.78
cell count [2, 14]: 8150
cell count [2, 15]: 8650
z-score [3]: -0.925 (inactive)

CN1CC[C@]2(c3cccc(O)c3)Cc3nc4ccccc4cc3CC2C1 (some centres not stated)
fold change [2, 16]: 0.813 (inactive)
fold change [2, 13]: 1.31
cell count [2, 14]: 7470
cell count [2, 15]: 9190
z-score [3]: -0.555 (inactive)

CCC1C=CC=CCC(C)C(O)C(C)C(=O)C(C)C(O)C(C)C(=O)C(C)C(O)C(C)C=CC(=O)OC2C(C)C(CC1)O[C@@]1(CCC(C)C(CC(C)O)O1)C2C (some centres not stated)
fold change [2, 16]: 1.03 (inactive)
fold change [2, 13]: 1.64
cell count [2, 14]: 7130
cell count [2, 15]: 6920
z-score [3]: -0.03 (inactive)

C[C@]12CCC3C4CCC(=O)C=C4CCC3C1CCC2O (some centres not stated)
fold change ([2]; stronger effect = lower value): 0.894 (inactive)
fold change [2, 13]: 1.48
cell count [2, 14]: 7980
cell count [2, 15]: 8920
z-score [3]: -0.31 (inactive)

C[C@@H]1NCCc2cc(O)c(O)cc21
fluorescence slope change [5]: -10.9% (inactive)
survival [1]: 6 (inactive)
parasite load remaining [4]: 75.9% (inactive) and 47.5% (inactive)
viability [4]: 120% and 73.8%
fold change [2, 16]: 0.841 (inactive)
fold change [2, 13]: 1.51
cell count [2, 14]: 8760
cell count [2, 15]: 10400
